From the supplement of paper PMC10849652
Targets with a hit are over-represented here; the source holds about 7,900 in all. About 0.6% of all pairs of compound and target were hits. A number with no mark means an inactive call.

Columns and labels:
Assay in all cases: log2 fold change, soluble protein after heating vs DMSO (PISA); higher = thermal stabilisation; K562 cells, 10 uM, 30 min; active = over 0.2 and 3.5 SD of the protein, either way, in both replicates (recomputed)
erlotinib = compound: C#Cc1cccc(Nc2ncnc3cc(OCCOC)c(OCCOC)cc23)c1 [erlotinib]
How it was run: (§1)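 Soluble protein was quantified by TMTpro 16plex LC-MS/MS after channel sums were equalised. It was obtained as the supernatant after 21,000xg for 90 min from pooled aliquots of K562 cells (2×10^6 cells/mL, 10 μM compound, 30 min) heated for 3 min across 48°C-58°C and extracted in PBS with 0.5% NP-40 at 4°C. Thermal stability values are relative to control samples and come from duplicates. They are given as log2 fold changes.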

[1] = compound: C/C(=N\NC(=O)C1=CC(=CC=C1)S(=O)(=O)N2CCOCC2)/C3=C(C=CC(=C3)Cl)O
How it was run: as §1

[2] = compound: C1=CC(=C(C=C1Cl)C2=NC3=NC=CN=C3C(=N2)NC4=CC=NC=C4)F
How it was run: as §1

[3] = compound: C1=CC(=CC=C1C2=NC3=C(N2)C=C(C=C3)C(=O)N)OC4=CC=C(C=C4)Cl
How it was run: as §1

[4] = compound: C1=CC2=C(C=CC(=C2)/C=C\3/C(=O)NC(=NCC4=CC=CS4)S3)N=C1
How it was run: as §1

[5] = compound: C1=CC2=NC=CN=C2C=C1/C=C/3\C(=O)NC(=O)S3
How it was run: as §1

[6] = compound: C1=CC=C(C=C1)C2=NC(=C(N2)C3=CC=NC=C3)C4=CC(=C(C=C4)Cl)O
How it was run: as §1

[7] = compound: C1=CC=C2C(=C1)C3=NNC4=CC=CC(=C43)C2=O
How it was run: as §1

[8] = compound: C1CCN(C1)C(=O)NC2=CC=CC(=C2)NC3=NC=C(C(=N3)NCCC4=CN=CN4)Br
How it was run: as §1

[9] = compound: C1CN(CCC1(CC2=CC=C(C=C2)Cl)N)C3=NC=NC4=C3C=CN4
How it was run: as §1

IRAK-1-4 Inhibitor I = compound: C1COCCN1CCN2C3=CC=CC=C3N=C2NC(=O)C4=CC(=CC=C4)[N+](=O)[O-] [IRAK-1-4 Inhibitor I]
How it was run: as §1

ibrutinib = compound: C=CC(=O)N1CCC[C@@H](n2nc(-c3ccc(Oc4ccccc4)cc3)c3c(N)ncnc32)C1 [ibrutinib]
How it was run: as §1

[10] = compound: CC(=O)c1cnc2ccc(-c3cc(Cl)c(O)c(Cl)c3)nc2c1N[C@H]1CC[C@H](CN(C)C)CC1
How it was run: as §1

ralimetinib = compound: CC(C)(C)Cn1c(N)nc2ccc(-c3[nH]c(C(C)(C)C)nc3-c3ccc(F)cc3)nc21 [ralimetinib]
How it was run: as §1

[11] = compound: CC(C)(O)CC(=O)NCCn1ccc2ncnc(Nc3ccc(Oc4cccc(C(F)(F)F)c4)c(Cl)c3)c21
How it was run: as §1

[12] = compound: CC(C)C1=C2N=C(C=C(N2N=C1)NCC3=CC=CC=C3)NCCCCCCN
How it was run: as §1

[13] = compound: CC(C)C[C@@H](C=O)NC(=O)[C@H](CC(C)C)NC(=O)[C@H](CC(C)C)NC(=O)OCc1ccccc1
How it was run: as §1

pinometostat = compound: CC(C)N(C[C@H]1O[C@@H](n2cnc3c(N)ncnc32)[C@H](O)[C@@H]1O)[C@H]1C[C@@H](CCc2nc3cc(C(C)(C)C)ccc3[nH]2)C1 [pinometostat]
How it was run: as §1

[14] = compound: CC1=C(C(CC(=O)N1)C2=CC=C(C=C2)C(F)(F)F)C(=O)NC3=C(C=C4C(=C3)C=NN4)F
How it was run: as §1

[15] = compound: CC1=C(C2=C(C=C1)C(=O)C3=CC=CC=C3N2CCCN)C
How it was run: as §1

UniProt Q9H0R4, sequence (Q9H0R4 whole entry, looked up): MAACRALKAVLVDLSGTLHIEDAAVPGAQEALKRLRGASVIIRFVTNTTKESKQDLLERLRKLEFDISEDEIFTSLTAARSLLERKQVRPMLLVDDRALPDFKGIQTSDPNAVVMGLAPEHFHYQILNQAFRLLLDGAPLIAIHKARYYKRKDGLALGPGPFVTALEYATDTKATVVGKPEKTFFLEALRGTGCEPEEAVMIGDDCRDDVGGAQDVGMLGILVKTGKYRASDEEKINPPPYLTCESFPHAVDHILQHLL
UniProt Q9P2D3, sequence (Q9P2D3 whole entry, looked up): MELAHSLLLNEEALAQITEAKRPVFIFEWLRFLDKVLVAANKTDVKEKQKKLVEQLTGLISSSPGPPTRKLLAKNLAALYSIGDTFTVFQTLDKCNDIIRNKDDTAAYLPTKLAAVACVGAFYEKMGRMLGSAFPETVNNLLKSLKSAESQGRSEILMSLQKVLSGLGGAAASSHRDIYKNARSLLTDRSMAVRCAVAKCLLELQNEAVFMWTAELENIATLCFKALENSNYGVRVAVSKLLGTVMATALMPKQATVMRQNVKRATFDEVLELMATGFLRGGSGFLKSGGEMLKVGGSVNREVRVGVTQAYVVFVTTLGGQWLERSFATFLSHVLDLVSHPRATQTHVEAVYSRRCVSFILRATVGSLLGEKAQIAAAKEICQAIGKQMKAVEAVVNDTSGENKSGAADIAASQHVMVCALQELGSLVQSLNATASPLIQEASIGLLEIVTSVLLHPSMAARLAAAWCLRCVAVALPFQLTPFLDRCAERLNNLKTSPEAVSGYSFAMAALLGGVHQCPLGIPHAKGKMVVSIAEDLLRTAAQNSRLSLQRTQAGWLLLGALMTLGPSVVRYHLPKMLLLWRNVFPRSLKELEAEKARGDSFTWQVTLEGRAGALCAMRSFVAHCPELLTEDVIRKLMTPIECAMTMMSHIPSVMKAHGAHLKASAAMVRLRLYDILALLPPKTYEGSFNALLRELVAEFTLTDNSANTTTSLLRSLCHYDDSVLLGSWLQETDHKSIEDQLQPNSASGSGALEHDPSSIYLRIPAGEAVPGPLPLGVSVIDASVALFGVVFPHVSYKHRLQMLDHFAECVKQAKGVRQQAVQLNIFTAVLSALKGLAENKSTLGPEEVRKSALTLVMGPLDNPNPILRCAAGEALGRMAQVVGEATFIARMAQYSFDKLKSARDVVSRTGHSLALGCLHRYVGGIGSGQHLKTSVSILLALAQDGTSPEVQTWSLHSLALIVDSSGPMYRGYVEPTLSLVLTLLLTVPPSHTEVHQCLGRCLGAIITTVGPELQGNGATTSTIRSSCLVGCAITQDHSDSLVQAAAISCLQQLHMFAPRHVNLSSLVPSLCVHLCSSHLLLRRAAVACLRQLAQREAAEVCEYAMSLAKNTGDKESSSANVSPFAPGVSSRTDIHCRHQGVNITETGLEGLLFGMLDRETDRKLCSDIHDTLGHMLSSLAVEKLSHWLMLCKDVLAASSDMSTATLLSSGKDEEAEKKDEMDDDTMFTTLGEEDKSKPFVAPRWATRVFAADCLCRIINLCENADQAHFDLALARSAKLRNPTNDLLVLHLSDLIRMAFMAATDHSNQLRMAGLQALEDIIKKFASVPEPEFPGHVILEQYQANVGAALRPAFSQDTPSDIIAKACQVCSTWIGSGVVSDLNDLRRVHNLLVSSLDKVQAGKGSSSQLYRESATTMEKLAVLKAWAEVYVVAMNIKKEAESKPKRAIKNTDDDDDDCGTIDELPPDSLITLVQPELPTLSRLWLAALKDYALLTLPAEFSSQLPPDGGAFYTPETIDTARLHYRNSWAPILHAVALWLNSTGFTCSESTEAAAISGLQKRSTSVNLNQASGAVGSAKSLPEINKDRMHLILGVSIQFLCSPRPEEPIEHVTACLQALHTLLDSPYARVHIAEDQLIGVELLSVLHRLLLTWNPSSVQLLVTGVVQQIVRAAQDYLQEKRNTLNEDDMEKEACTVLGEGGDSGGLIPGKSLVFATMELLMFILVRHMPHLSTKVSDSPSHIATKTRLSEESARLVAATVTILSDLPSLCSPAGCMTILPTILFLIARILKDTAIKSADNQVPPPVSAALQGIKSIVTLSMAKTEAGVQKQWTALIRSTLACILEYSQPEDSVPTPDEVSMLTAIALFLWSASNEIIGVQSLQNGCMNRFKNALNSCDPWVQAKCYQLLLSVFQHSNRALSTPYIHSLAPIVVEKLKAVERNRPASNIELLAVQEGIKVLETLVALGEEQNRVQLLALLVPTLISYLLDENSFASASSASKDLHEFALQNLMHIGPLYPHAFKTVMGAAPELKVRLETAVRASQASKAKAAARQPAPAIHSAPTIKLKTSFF
UniProt P60520, sequence (P60520 whole entry, looked up): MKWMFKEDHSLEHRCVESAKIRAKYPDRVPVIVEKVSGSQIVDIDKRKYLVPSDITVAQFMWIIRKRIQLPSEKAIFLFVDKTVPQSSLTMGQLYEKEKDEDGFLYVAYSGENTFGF
UniProt Q9Y613, sequence (Q9Y613 whole entry, looked up): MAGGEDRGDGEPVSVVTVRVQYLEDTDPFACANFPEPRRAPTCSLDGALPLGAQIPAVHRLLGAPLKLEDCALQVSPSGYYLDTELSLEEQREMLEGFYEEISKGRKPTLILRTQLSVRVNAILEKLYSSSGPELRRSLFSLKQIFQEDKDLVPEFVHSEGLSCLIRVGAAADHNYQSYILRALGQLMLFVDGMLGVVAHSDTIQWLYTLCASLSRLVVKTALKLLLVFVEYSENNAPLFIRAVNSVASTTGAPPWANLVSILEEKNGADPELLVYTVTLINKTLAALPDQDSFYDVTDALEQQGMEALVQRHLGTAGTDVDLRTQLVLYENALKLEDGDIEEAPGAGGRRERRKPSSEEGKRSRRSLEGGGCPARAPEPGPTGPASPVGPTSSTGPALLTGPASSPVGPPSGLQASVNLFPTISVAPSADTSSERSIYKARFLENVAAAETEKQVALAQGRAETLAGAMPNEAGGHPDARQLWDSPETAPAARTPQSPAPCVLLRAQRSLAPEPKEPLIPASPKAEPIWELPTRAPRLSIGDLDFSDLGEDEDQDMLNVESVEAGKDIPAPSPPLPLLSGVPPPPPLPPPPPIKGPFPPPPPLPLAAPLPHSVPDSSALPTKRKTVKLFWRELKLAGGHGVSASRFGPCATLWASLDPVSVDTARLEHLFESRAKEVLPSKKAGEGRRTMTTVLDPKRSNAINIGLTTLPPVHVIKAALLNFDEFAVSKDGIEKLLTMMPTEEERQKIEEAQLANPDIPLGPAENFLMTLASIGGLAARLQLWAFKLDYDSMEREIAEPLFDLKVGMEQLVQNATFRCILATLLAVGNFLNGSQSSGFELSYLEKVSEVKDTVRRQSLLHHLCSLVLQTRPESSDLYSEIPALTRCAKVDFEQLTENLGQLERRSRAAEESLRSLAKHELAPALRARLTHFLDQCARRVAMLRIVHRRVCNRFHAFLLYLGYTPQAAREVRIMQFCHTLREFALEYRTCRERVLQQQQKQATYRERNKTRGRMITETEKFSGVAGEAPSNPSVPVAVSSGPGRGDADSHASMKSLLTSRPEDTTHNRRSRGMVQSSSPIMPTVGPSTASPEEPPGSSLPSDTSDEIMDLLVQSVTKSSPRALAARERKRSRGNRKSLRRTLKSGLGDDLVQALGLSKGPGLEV
UniProt P49841, sequence (P49841 whole entry, looked up): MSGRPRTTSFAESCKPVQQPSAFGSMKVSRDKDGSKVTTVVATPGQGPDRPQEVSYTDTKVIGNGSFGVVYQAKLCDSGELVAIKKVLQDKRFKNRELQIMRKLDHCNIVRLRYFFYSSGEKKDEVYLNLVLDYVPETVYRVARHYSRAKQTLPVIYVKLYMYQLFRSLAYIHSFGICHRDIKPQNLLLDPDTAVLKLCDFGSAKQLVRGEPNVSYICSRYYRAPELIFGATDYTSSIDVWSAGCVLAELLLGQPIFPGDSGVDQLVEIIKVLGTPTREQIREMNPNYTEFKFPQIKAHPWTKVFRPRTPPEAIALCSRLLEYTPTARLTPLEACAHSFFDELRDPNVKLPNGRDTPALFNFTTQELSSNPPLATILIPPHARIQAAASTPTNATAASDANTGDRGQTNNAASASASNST
UniProt Q9H4A6, sequence (Q9H4A6 whole entry, looked up): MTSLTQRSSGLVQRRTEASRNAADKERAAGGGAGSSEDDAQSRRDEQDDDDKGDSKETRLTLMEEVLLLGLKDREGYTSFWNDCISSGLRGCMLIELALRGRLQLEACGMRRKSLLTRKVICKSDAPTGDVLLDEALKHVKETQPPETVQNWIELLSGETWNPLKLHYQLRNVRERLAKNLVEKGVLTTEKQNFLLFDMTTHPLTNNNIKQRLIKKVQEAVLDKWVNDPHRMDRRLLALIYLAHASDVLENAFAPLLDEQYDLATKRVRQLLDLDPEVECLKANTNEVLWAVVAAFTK
UniProt O43427, sequence (O43427 whole entry, looked up): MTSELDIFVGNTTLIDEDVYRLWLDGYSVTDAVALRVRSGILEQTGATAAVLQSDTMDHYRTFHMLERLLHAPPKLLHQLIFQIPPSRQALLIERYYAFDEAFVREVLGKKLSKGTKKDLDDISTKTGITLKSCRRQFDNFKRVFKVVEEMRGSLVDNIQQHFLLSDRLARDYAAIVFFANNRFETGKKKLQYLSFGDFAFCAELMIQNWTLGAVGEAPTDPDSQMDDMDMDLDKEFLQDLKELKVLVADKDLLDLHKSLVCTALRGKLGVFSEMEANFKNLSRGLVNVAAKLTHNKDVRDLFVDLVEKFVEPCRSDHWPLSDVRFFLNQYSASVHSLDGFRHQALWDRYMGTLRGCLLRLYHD
UniProt P22087, sequence (P22087 whole entry, looked up): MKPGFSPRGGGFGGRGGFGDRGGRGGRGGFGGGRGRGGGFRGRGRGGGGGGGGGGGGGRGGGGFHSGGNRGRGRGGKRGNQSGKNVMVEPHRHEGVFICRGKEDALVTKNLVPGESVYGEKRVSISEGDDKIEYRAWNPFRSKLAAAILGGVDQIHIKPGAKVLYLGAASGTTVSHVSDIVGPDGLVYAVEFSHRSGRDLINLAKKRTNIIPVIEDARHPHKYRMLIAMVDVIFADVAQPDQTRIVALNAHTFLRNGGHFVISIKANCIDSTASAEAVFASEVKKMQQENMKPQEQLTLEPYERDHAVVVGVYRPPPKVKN

Target | log2 fold change (erlotinib) | log2 fold change [1] | log2 fold change [2] | log2 fold change [3] | log2 fold change [4] | log2 fold change [5] | log2 fold change [6] | log2 fold change [7] | log2 fold change [8] | log2 fold change [9] | log2 fold change (IRAK-1-4 Inhibitor I) | log2 fold change (ibrutinib) | log2 fold change [10] | log2 fold change (ralimetinib) | log2 fold change [11] | log2 fold change [12] | log2 fold change [13] | log2 fold change (pinometostat) | log2 fold change [14] | log2 fold change [15]
IFI30 (UniProt P13284) | 0.061 | 0.018 | -0.084 | 0.012 | -0.089 | 0.026 | 0.067 | 0.009 | -0.004 | 0.026 | 0.157 | 0.049 | 0.088 | -0.05 | 0.063 | 0.087 | -0.012 | 0.019 | -0.008 | -0.099
FNTA (UniProt P49354) | 0.245 | -0.033 | 0.116 | -0.017 | 0.075 | -0.009 | 0.051 | -0.034 | 0.065 | 0.106 | 0.052 | 0.107 | 0.081 | -0.05 | -0.023 | 0.016 | -0.031 | -0.018 | -0.023 | -0.074
HEATR5B (UniProt Q9P2D3) | -0.009 | 0.059 | -0.128 | 0.025 | -0.067 | 0.004 | 0.007 | 0.05 | -0.026 | 0.043 | -0.002 | 0.017 | 0.014 | 0.04 | -0.021 | -0.063 | 0.023 | 0.008 | 0.022 | 0.01
GSK3B isoform 2 (UniProt P49841) | -0.024 | -0.051 | 0.007 | 0.027 | 0.038 | -0.013 | 0.095 | 0.091 | 0.042 | 0.159 | 0.017 | 0.019 | 0.144 | -0.005 | -0.07 | 0.004 | -0.031 | -0.022 | -0.008 | -0.017
GABARAPL2 (UniProt P60520) | 0.065 | 0.013 | 0.021 | -0.02 | 0.072 | 0.016 | 0.077 | 0.008 | -0.027 | -0.021 | 0.107 | -0.018 | -0.076 | 0.008 | -0.028 | -0.269 (active) | -0.007 | -0.103 | 0.016 | -0.015
FBL (UniProt P22087) | 0.06 | -0.153 | -0.566 (active) | 0.013 | -0.102 | 0.13 | -0.099 | -0.091 | 0.054 | -0.117 | -0.094 | 0.048 | -0.03 | 0.17 | 0.146 | 0.199 | 0.184 | 0.319 | -0.031 | 0.206
FIBP (UniProt O43427) | 0.023 | 0.088 | 0.011 | -0.002 | 0.107 | -0.023 | -0.032 | 0.011 | -0.144 | 0.125 | 0.026 | 0.019 | -0.146 | 0.041 | -0.143 | 0.018 | 0.065 | 0.075 | – | -0.039
HIST2H3A (UniProt Q71DI3) | 0.113 | -0.114 | -0.305 | -0.028 | 0.011 | 0.221 | 0.047 | -0.004 | 0.287 | -0.378 | -0.269 | 0.081 | -0.012 | 0.292 | -0.021 | -0.225 | 0.18 | 0.29 | 0.002 | 0.727
HSPA8 (UniProt E9PK54) | -0.008 | 0 | -0.346 | 0.032 | 0 | 0.034 | -0.211 | -0.095 | -0.056 | -0.158 | -0.051 | -0.012 | 0.015 | -0.161 | 0.058 | 0.141 | 0.074 | 0.001 | 0.017 | -0.262
GID4 (UniProt Q8IVV7) | -0.033 | 0.017 | 0.005 | 0.028 | -0.046 | 0.003 | -0.072 | -0.018 | 0.042 | -0.005 | – | 0.035 | 0.025 | -0.019 | 0.016 | 0.028 | 0.027 | – | 0.023 | -0.071
GALNT4 (UniProt Q8N4A0) | 0.077 | 0.062 | 0.075 | 0.026 | 0.086 | 0.044 | -0.012 | 0.008 | 0.006 | 0.005 | 0.038 | 0.011 | -0.061 | -0.003 | -0.41 (active) | -0.041 | -0.002 | 0.014 | -0.004 | 0.072
HK2 (UniProt P52789) | -0.068 | 0.037 | 0.051 | 0 | 0.028 | -0.015 | 0.005 | -0.017 | 0.009 | 0.023 | -0.007 | -0.01 | -0.096 | -0.037 | -0.046 | 0.096 | -0.022 | -0.001 | 0.063 | 0.034
FHOD1 (UniProt Q9Y613) | -0.002 | -0.259 | -0.337 | -0.059 | 0.059 | 0.146 | -0.034 | -0.007 | – | – | -0.053 | 0.011 | 0.042 | 0.193 | 0.035 | -0.197 | 0.148 | 0.458 | 0.07 | –
HDHD2 (UniProt Q9H0R4) | 0.029 | 0 | 0.133 | 0.009 | 0.013 | 0.046 | -0.015 | -0.018 | -0.009 | 0.037 | 0.007 | -0.019 | 0.021 | -0.006 | -0.168 | 0.024 | -0.037 | -0.018 | -0.025 | 0.003
H2AFX (UniProt P16104) | 0.05 | -0.243 | -0.54 | 0.072 | 0.014 | 0.274 | -0.087 | -0.049 | 0.231 | -0.319 | -0.049 | 0.077 | 0.044 | 0.193 | 0.036 | -0.008 | 0.308 | 0.368 | -0.019 | 1.02 (active)
GOLPH3 (UniProt Q9H4A6) | 0.008 | 0.073 | 0.104 | -0.014 | 0.011 | 0.008 | 0.051 | -0.007 | -0.101 | 0.043 | 0.033 | -0.035 | -0.023 | -0.005 | -0.031 | 0.31 (active) | -0.005 | -0.013 | 0 | -0.028
